How the values were obtained:
Assay in all cases: log2 ratio of Biotin-Ahx-Ub-VS probe labelling (fragment/DMSO); higher = less target engagement (more negative = stronger competition), active = hit call of the paper (q ≤ 0.05, log2 ratio ≤ -1)
Details in all cases: compound concentration: 200 uM; treatment time: 3 h
USP34 = USP34 (UniProt Q70CQ2)
Method in brief: (§1)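 Each value is an average log2 ratio of fragment to vehicle, tested by unpaired t-test. The underlying Spectronaut label-free quantities were global-median-normalised, and only proteins with ≥2 unique peptides were included. Triplicate HEK293T lysate samples (495 µg) were exposed to fragment at 200 µM or vehicle for 3 h, then to Biotin-Ahx-Ub-VS at 0.5 µM final for 1 h, before NeutrAvidin enrichment of labelled DUBs, LysC and trypsin digestion, and diaPASEF LC-MS/MS.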

USP36 = molecular target: T1, USP36 (UniProt Q9P275)
T1 sequence (whole entry): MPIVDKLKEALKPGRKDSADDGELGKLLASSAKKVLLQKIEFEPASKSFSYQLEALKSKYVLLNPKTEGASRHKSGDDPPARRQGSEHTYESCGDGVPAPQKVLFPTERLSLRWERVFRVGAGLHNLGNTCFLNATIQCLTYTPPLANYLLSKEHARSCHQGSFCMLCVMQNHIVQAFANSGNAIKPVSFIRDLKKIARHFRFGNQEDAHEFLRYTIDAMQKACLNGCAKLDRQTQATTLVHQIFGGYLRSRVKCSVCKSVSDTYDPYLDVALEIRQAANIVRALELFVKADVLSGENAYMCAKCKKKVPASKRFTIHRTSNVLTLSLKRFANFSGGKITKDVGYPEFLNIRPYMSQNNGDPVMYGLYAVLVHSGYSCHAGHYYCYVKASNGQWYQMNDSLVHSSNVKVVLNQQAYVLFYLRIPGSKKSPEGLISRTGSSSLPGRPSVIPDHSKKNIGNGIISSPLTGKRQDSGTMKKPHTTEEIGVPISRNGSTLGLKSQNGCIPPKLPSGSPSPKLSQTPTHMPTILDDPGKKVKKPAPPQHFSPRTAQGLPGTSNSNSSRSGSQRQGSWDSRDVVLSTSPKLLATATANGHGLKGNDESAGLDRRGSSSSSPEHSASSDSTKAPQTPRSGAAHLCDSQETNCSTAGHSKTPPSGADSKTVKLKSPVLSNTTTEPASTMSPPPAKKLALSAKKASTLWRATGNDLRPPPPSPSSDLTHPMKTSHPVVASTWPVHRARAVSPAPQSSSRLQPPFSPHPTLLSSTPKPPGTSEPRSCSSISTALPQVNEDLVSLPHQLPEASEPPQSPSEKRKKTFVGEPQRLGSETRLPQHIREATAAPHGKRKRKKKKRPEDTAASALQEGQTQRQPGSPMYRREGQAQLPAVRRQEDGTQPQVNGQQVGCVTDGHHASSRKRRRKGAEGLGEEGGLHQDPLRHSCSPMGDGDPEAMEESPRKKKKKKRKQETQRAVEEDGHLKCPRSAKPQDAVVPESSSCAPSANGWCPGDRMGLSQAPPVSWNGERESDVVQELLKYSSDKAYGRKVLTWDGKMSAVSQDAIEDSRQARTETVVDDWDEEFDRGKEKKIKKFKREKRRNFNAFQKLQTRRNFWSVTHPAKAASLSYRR
Method in brief: as §1

USP38 = molecular target: T2, USP38 (UniProt Q8NB14)
T2 sequence (whole entry): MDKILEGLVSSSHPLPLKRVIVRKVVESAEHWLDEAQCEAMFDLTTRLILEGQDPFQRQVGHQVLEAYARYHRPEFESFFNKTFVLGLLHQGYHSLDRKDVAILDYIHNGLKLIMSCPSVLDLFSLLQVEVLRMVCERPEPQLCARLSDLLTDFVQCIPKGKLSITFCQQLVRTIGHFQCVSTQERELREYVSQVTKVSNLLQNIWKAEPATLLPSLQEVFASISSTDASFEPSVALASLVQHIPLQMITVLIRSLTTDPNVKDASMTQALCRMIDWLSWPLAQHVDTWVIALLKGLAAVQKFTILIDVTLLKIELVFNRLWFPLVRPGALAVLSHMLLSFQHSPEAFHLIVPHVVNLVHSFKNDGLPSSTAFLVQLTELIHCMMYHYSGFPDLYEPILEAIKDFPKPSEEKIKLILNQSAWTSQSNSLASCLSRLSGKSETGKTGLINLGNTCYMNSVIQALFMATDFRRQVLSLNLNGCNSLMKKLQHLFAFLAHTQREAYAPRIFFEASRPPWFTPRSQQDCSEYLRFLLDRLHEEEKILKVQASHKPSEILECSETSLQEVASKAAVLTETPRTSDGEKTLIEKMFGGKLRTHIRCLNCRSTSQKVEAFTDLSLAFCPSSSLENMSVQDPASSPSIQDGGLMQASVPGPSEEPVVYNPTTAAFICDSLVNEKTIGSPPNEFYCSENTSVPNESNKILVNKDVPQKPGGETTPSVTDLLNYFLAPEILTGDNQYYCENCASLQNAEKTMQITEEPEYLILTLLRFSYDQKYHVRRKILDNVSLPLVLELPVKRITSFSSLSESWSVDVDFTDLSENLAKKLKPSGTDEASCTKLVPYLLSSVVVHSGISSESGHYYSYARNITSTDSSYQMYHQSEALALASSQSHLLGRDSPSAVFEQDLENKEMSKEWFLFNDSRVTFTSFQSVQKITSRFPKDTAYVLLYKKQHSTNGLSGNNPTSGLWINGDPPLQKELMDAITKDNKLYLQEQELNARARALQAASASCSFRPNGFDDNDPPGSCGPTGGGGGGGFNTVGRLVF
Method in brief: as §1

USP39 = molecular target: T3, USP39 (UniProt Q53GS9)
T3 sequence (whole entry): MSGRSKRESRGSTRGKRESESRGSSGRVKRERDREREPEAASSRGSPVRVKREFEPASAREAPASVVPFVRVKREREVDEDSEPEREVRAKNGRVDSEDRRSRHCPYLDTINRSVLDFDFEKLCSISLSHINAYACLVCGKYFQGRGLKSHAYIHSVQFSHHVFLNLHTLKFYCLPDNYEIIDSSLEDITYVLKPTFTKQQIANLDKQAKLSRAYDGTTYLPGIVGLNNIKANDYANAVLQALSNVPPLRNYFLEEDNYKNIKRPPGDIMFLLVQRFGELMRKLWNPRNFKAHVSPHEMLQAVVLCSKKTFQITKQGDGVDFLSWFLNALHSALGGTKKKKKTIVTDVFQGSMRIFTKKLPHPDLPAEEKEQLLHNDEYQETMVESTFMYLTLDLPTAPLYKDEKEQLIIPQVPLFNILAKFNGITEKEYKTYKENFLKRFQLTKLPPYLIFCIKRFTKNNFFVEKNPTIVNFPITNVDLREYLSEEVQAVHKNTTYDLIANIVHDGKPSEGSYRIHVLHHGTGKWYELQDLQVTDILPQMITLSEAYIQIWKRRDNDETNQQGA
Method in brief: as §1

USP4 = molecular target: T4, USP4 (UniProt Q13107)
T4 sequence (whole entry): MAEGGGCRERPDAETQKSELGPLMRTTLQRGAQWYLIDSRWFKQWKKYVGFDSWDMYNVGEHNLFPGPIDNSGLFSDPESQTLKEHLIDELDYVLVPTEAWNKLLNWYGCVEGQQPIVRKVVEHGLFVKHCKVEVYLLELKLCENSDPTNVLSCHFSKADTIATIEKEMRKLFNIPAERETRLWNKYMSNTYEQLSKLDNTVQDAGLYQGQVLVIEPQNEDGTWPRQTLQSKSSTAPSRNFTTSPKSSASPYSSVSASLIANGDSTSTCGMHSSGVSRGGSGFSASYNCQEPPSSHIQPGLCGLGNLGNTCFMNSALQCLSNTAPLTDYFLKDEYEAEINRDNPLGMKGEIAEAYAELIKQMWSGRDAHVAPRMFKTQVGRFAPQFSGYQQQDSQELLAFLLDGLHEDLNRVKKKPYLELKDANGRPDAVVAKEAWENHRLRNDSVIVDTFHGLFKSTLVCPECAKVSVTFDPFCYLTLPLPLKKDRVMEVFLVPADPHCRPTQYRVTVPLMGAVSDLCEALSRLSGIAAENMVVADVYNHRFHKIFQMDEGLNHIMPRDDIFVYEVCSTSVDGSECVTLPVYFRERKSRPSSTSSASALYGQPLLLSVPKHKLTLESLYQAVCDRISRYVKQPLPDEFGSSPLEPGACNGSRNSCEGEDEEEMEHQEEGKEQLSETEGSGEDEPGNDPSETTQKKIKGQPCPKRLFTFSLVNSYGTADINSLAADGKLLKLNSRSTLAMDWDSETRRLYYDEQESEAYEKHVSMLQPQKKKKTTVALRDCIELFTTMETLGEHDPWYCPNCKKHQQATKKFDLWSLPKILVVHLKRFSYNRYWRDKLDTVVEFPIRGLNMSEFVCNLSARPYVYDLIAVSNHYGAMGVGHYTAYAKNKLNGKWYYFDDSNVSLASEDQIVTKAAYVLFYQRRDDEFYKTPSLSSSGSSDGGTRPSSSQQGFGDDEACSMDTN
Method in brief: as §1

Measured: log2 ratio of Biotin-Ahx-Ub-VS probe labelling

Sequence of USP34 (Q70CQ2 whole entry, the tested form may be a part): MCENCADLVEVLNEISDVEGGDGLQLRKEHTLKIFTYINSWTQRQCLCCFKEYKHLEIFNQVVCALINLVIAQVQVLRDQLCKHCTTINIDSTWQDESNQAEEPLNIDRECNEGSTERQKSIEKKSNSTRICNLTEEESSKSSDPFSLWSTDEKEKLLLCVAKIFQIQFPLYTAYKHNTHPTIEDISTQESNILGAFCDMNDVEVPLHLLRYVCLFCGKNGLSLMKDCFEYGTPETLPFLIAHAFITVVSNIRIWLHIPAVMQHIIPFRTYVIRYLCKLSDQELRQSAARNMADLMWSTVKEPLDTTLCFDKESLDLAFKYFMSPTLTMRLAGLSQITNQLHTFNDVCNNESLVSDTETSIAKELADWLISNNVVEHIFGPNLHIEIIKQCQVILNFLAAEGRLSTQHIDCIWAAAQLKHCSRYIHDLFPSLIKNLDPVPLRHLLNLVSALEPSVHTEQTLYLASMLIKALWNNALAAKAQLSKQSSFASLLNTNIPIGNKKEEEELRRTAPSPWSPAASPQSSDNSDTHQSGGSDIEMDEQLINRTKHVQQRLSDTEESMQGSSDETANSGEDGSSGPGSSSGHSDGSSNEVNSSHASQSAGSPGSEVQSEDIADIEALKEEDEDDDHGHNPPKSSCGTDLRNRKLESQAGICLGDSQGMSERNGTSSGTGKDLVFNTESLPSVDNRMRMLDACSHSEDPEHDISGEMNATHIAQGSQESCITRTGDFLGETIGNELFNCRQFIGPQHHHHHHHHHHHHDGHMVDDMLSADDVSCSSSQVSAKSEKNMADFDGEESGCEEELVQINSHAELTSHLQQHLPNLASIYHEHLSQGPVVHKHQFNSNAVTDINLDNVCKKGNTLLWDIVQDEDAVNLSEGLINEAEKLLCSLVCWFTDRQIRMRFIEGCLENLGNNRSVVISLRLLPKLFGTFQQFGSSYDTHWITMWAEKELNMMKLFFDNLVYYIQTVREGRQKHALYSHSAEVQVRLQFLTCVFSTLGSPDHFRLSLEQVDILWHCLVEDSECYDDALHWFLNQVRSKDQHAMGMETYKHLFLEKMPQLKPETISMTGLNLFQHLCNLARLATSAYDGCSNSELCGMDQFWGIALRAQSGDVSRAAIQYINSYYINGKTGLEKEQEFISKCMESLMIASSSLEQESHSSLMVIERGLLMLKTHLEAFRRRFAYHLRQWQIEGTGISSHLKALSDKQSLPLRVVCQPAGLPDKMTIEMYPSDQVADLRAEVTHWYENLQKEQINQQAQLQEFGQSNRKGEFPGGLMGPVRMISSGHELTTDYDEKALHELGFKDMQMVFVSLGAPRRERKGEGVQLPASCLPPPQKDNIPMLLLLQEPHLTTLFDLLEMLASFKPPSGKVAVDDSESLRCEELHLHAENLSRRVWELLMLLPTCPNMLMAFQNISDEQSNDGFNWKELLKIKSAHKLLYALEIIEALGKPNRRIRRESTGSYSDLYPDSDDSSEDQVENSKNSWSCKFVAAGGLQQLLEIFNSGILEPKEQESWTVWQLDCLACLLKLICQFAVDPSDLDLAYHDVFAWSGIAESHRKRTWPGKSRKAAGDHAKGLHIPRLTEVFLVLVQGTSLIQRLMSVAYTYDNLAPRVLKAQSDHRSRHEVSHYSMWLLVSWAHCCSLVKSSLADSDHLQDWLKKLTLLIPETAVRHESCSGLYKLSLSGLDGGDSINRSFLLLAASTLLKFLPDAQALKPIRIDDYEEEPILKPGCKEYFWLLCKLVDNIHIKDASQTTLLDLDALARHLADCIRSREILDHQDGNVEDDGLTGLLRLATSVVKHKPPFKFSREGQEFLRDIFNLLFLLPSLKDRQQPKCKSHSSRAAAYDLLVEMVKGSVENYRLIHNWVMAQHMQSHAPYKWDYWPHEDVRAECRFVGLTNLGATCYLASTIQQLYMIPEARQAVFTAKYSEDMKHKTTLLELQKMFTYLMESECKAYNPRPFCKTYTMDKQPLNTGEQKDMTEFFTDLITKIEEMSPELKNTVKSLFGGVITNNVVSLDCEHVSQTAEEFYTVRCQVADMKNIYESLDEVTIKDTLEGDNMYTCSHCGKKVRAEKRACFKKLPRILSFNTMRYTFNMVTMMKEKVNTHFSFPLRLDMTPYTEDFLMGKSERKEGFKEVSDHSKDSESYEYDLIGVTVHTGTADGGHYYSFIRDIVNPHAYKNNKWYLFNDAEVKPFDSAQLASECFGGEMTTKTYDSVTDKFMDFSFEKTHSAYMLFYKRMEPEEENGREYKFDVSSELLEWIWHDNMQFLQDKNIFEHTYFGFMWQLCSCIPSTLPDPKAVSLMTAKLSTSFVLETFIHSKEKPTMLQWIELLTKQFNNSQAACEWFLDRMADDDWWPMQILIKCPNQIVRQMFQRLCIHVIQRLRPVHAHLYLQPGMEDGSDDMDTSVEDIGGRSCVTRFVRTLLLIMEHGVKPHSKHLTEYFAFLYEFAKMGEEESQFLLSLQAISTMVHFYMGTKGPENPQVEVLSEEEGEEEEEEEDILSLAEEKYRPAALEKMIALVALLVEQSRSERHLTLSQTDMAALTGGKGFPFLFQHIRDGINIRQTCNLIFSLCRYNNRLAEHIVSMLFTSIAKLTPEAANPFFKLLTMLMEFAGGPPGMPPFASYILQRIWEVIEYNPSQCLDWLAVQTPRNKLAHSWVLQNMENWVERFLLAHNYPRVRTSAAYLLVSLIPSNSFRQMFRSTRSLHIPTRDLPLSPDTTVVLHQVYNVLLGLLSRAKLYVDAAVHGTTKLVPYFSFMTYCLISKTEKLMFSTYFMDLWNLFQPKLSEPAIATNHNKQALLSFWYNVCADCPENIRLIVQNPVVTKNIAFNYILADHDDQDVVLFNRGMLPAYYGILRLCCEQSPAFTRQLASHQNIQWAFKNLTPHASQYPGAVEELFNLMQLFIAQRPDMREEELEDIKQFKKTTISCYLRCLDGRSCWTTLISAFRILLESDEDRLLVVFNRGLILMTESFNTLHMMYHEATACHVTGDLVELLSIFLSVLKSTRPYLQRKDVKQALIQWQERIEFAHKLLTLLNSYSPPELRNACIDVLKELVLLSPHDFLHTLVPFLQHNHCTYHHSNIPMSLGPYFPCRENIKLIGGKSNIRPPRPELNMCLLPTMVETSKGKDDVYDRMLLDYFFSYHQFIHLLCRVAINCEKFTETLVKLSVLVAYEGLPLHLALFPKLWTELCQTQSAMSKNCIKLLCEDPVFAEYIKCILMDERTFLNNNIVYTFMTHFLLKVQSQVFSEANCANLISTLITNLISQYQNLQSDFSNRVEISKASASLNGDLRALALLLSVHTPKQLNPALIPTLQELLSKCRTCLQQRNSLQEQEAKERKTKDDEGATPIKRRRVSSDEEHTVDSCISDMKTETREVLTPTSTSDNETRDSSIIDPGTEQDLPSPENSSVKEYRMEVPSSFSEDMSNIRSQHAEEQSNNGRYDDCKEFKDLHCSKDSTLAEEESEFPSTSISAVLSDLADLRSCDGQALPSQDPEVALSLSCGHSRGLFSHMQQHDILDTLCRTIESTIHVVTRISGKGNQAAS

O=C(CCl)Nc1cccc2ncccc12
inactive: USP34 -0.104 | USP36 0.45 | USP38 0.13 | USP39 0.472 | USP4 0.0333
